Inconclusive results are not listed. A number with no mark means an inactive call. Active and inactive are the calls of the source. Calls follow the shape of the dose curve; as a rule, active = well fitted inhibition curve with a large enough effect; inconclusive = small, poorly fitted or top-dose-only effect; inactive = no such curve, though single readings can be large or run the other way.
system: Zika virus NS2B-NS3 protease (linked construct); test: Primary screen NINDS Rhodamine qHTS for Zika virus inhibitors (AID 1347160); conditions: purified NS2B-NS3 protease, Rhodamine110 substrate fluorescence; series mostly up to 33.1 µM; activity change, negative = inhibition: at the top concentration; also: nearly all actives have a fitted effect of over 55% in size
In short: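 Aprotinin served as in-plate control. Conditions: 25 nM linked NS2B-NS3, pH 8.0 Tris buffer, titrated compounds, 15 min preincubation and 15 min reaction with 1.5 microM Rhod110 substrate at room temperature.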
% is scaled to controls: 0 for no effect and ±100 for the full control effect; potency is read from the fitted curve at half-maximal effect.

`CC(O)C(=O)/C=C/C=C/C(=O)OC1C=C2COC(=O)C2(O)C2(C)CCCC(C)(C)C12` (centres undefined) was tested. Which “activity change, negative = inhibition” value did it give?
The value was -23.7%.

How did the “activity change, negative = inhibition” value turn out when `CC(=O)Nc1cccc2c1c(Sc1ccc(Cl)cc1)c(C)n2CC(=O)O` was run?
The value was -8.24% [at 57.1 µM].

With `C[C@@H]1C[C@H]2OC(=O)[C@@]3(C)CCC[C@](C)(C23)[C@@]1(O)CCC1=CC(=O)OC1O` (some centres undefined) as the compound, how does the “activity change, negative = inhibition” value read?
Its value is -27.4%.

Which “activity change, negative = inhibition” value does the source give for `CC(C)=CCC(O)[C@](C)(O)C1[C@H](O)C[C@@]2(C)C3CC=C4C(C[C@H](O)[C@@H](O[C@@H]5O[C@H](CO)[C@@H](O)[C@H](O)[C@H]5O)C4(C)C)[C@]3(C)C(=O)C[C@]12C` (some centres undefined) here?
The value was -1.87% [at 15.1 µM].

Which “activity change, negative = inhibition” value does the source give for `CC/C=C\CC1C(CC(=O)O)CCC1OC1OC(CO)C(O)C(O)C1O` (centres undefined) here?
The value was -14.6%.

How did the “activity change, negative = inhibition” value turn out when `CC(=O)OC(C)C(C)(O)C(=O)O[C@@H]1CC[C@]2(C)CC(=O)C(=C(C)C)C[C@H]2[C@]1(C)OC(C)=O` (some centres undefined) was run?
Its value is -15.4%.

For `CC(C)(O)C1CC=C(C(=O)OC[C@H]2O[C@@H](OC(=O)C3=CCC(C(C)(C)O)CC3)[C@H](O)[C@@H](O)[C@@H]2O)CC1` (some centres undefined), which “activity change, negative = inhibition” value is on record?
The value was -16.3%.

Which “activity change, negative = inhibition” value does the source give for `CC(=O)OC1CC2C(C)(C)C(=O)C=CC2(C)C2CC(=O)C3=C(CCC3C3=CC(O)OC3=O)C12C` (centres undefined) here?
The value was -0.577%.

Which activity change, negative = inhibition does the source give for `CC[C@H](C)[C@H](NC(=O)[C@H](Cc1ccc(O)cc1)NC(=O)[C@@H](N)C(C)C)C(=O)N[C@@H](Cc1cnc[nH]1)C(=O)N1CCC[C@H]1C(=O)N[C@@H](Cc1ccccc1)C(=O)O` here?
The activity change, negative = inhibition was 8.38% [at 4.91 µM].

`C=C1CC[C@H]2[C@@](C)(CCC(O)[C@@]2(C)CO)[C@@H]1/C=C/C(=C\C(=O)O)C(=O)O` (some centres undefined) was tested. Which “activity change, negative = inhibition” value did it give?
The value was -6.86%.

With `C/C=C(/C)C(=O)O[C@H]1C[C@]2(C)O[C@@H]2[C@@H](OC(C)=O)[C@@]2(C)CC[C@@](O)(C(C)C)[C@H]12` as the compound, how does the “activity change, negative = inhibition” value read?
Its value is 23.9%.

`C[C@@H]1O[C@@H](O[C@H]2[C@H](OC(=O)[C@]34CCC(C)(C)C[C@H]3C3=CCC5[C@@]6(C)CC[C@H](O[C@@H]7O[C@H](CO[C@@H]8OC[C@H](O)[C@H](O)[C@H]8O[C@@H]8OC[C@@H](O)[C@H](O)[C@H]8O)[C@@H](O)[C@H](O)[C@H]7O)C(C)(C)C6CC[C@@]5(C)[C@]3(C)C[C@H]4O)O[C@H](CO)[C@@H](O)[C@@H]2O)[C@H](O[C@@H]2O[C@H](CO)[C@@H](O)[C@H](O)[C@H]2O)[C@H](O)[C@H]1O[C@@H]1OC[C@@H](O)[C@H](O[C@@H]2OC[C@@H](O)[C@H](O)[C@H]2O)[C@H]1O` (some centres undefined) was tested. Which “activity change, negative = inhibition” value did it give?
Its value is 4.54% [at 10.7 µM].

With `COc1ccc(OC)c(C2C(C#N)=C(N)Oc3n[nH]c(-c4ccc5ccccc5c4)c32)c1` (centres undefined) as the compound, how does the “activity change, negative = inhibition” value read?
The value was 16.1% [at 57.1 µM].

`C/C=C(/C)C(=O)O[C@@H]1C[C@@H](OC(=O)/C(C)=C\C)[C@@]2(C)C3C(=O)C=C(C)C2C3C1(C)C` was tested. Which “activity change, negative = inhibition” value did it give?
Its value is -16.8%.

For `C=C1CC2C3(C)C(O)CC(=O)C(C)(C)C3C(O)C(OC(C)=O)C2(C)C2C(=O)OC(C)(C(=O)OC)C(=O)C12C` (centres undefined), which “activity change, negative = inhibition” value is on record?
Its value is 29.7%.

For `CC1(C)CCC[C@]2(C)C1CC=C(CO)[C@H]2CC/C(=C/CO)CO` (some centres undefined), which “activity change, negative = inhibition” value is on record?
Its value is -10.9%.

For `C/C=C(\C)C(=O)O[C@H]1C=CC(=O)O[C@H]1/C=C/[C@H](O)[C@@H](C)O`, which “activity change, negative = inhibition” value is on record?
The value was 2.86% [at 57.1 µM].

`CC1OC(OC2C(OC(=O)[C@]34CCC(C)(C)C[C@H]3C3=CCC5[C@@]6(C)CC[C@H](OC7OC(C(=O)O)C(O)C(O)C7O)C(C)(C)C6CC[C@@]5(C)[C@]3(C)CC4O)OC(CO)C2O)C(O)C(O)C1OC1OCC(O)C(O)C1O` (some centres undefined) was tested. Which “outcome” value did it give?
The value was “inactive [at 15.1 µM]”.

`C=C1C(=O)O[C@@H]2/C=C(\C)CC/C=C(\C(=O)O[C@@H]3O[C@H](CO)[C@@H](O)[C@H](O)[C@H]3O)CC[C@@H]12` was tested. Which “activity change, negative = inhibition” value did it give?
Its value is -2.5%.

With `C=CCC/C=C/C#CCCCCCCCC[C@H]1C(=O)O[C@H](C)[C@@H]1O` as the compound, how does the “activity change, negative = inhibition” value read?
Its value is -17.6%.

With `O=C(Cn1c2ccccc2c2nc3n(c(=O)c21)CCS3)N1CCCC1` as the compound, how does the “outcome” value read?
Its value is “inactive”.

With `C[C@@H]1O[C@@H](O[C@H]2[C@H](O)[C@@H](O)[C@H](OC(=O)[C@]34CCC(C)(C)C[C@H]3C3=CCC5[C@@]6(C)CC[C@H](O[C@@H]7O[C@H](C(=O)O)[C@@H](O)[C@H](O)[C@H]7O)C(C)(C)C6CC[C@@]5(C)[C@]3(C)CC4)O[C@@H]2CO)[C@H](O)[C@H](O)[C@H]1O` (some centres undefined) as the compound, how does the “activity change, negative = inhibition” value read?
Its value is -23.4% [at 15.1 µM].

For `CC(C(=O)Nc1cc(C#N)ccc1CCCC(=O)O)c1ccc(F)c2ccccc12` (centres undefined), which “activity change, negative = inhibition” value is on record?
Its value is -19.7% [at 57.1 µM].

For `CC(C)c1ccc2c(c1)C(O)CC1C(C)(C(=O)O)CCCC21C` (centres undefined), which “activity change, negative = inhibition” value is on record?
Its value is 2.47%.

Which Potency does the source give for `CC(C)c1ccc2c(c1)CCC1[C@](C)(C(=O)O)CCC[C@]21C` (some centres undefined) here?
The Potency was 12.4 µM (active).

For `CC(C/C=C/C(C)(C)O)C1CCC(C)(O)C(O)C1` (centres undefined), which “activity change, negative = inhibition” value is on record?
The value was -25.3% [at 57.1 µM].

For `CC1CCC2C(C)(C)C(O)C(O)CC2(C)C12Cc1c(O)cc(CO)c(C=O)c1O2` (centres undefined), which “outcome” value is on record?
Its value is “inactive [at 33.1 µM]”.

How did the “activity change, negative = inhibition” value turn out when `C=C1C[C@@]2(O)O[C@@]3(C[C@H]2C(C)C)[C@@H](C)CC[C@@H]13` was run?
Its value is -4.48% [at 57.1 µM].

How did the “activity change, negative = inhibition” value turn out when `CC1=C(CC/C(C)=C/C(=O)O)[C@@]2(C)CCCC(C)(C)C2CC1=O` (some centres undefined) was run?
Its value is -11.8%.

With `COc1c2c(c(C)c3c1C(=O)OC3)OC1(C)CC(O)C34OC(OC)(CCC3(C)C1C2)OC4(C)CO` (centres undefined) as the compound, how does the “activity change, negative = inhibition” value read?
The value was -24.2%.

For `O=C(O)CC(CCc1ccccc1)OC1OC(CO)C(O)C(O)C1O` (centres undefined), which “outcome” value is on record?
Its value is “inactive [at 33.1 µM]”.

`C#CCCCn1cc(-c2cccc3c2N[C@@H](C)CC(=O)N3)cn1` was tested. Which “activity change, negative = inhibition” value did it give?
The value was 16.7% [at 57.1 µM].

How did the “activity change, negative = inhibition” value turn out when `C[C@H]1CC[C@@]2(OC1)O[C@H]1CC3C4CC[C@H]5C[C@@H](O)CC[C@]5(C)C4CC(=O)[C@]3(C)[C@H]1[C@@H]2C` (some centres undefined) was run?
Its value is -9.73%.

With `CC(C)CC(=O)OC[C@@]1(O)C[C@@]23CC[C@H]4[C@@](C)(CCC[C@@]4(C)C(=O)O)[C@@H]2CC[C@@H]1C3` as the compound, how does the “activity change, negative = inhibition” value read?
The value was -13.8%.

For `C=C1Cc2c(Cl)cc3[nH]c4c5c3c2[C@@]2(O)[C@@H]1C[C@@H]2C(C)(C)O[C@H]5C1CC[C@@]2(O)[C@@]35O[C@@H]3[C@H]3OC(C)(C)[C@H]3O[C@H]5CC[C@]2(C)[C@@]41C` (some centres undefined), which “activity change, negative = inhibition” value is on record?
Its value is -14.9% [at 15.1 µM].

How did the “activity change, negative = inhibition” value turn out when `O=C(O)CCc1cccc(O)c1O[C@@H]1O[C@H](CO)[C@@H](O)[C@H](O)[C@H]1O` was run?
Its value is -14.8%.

For `C=C1CC/C=C(/C(=O)O)CCC2C1CC2(C)C` (centres undefined), which “activity change, negative = inhibition” value is on record?
The value was -26% [at 57.1 µM].

With `C/C=C(\C)C(=O)OC1C2(O)CC3=C4CC(=O)OC(c5ccoc5)C4(C)CCC3C(C)(C2=O)C(C(OC(C)=O)C(=O)OC)C1(C)C` (centres undefined) as the compound, how does the “activity change, negative = inhibition” value read?
Its value is -11.2% [at 15.1 µM].

`CCCN1CCC[C@@H](c2cccc(S(C)(=O)=O)c2)C1` was tested. Which “outcome” value did it give?
Its value is “inactive”.

— PubChem BioAssay (NCATS)
